Experimental data: PubChem BioAssay (NCI)
About 83,000 compounds went through this panel and 20% of them were active in at least one assay; those are over-represented in the sample as a whole.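 Compound tested at a single concentration for 48 hours in 96-well plates; a percent growth value below 10 was scored as active.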 A number with no mark means an inactive call. Active and inactive are the calls of the source.

Legend:
Assay in all cases: NCI-60 one-dose screen, 48 h (100 = growth as untreated, 0 = no growth, -100 = all killed)
Details in all cases: 10 µM unless noted
SR leukemia = test system: SR leukemia
RPMI-8226 leukemia = test system: RPMI-8226 leukemia
OVCAR-8 ovarian = test system: OVCAR-8 ovarian
OVCAR-5 ovarian = test system: OVCAR-5 ovarian
OVCAR-4 ovarian = test system: OVCAR-4 ovarian
SK-OV-3 ovarian = test system: SK-OV-3 ovarian
IGROV1 ovarian = test system: IGROV1 ovarian
OVCAR-3 ovarian = test system: OVCAR-3 ovarian
HS 578T breast = test system: HS 578T breast
NCI/ADR-RES ovarian = test system: NCI/ADR-RES ovarian

SMILES	growth (SR leukemia)	growth (RPMI-8226 leukemia)	growth (OVCAR-8 ovarian)	growth (OVCAR-5 ovarian)	growth (OVCAR-4 ovarian)	growth (SK-OV-3 ovarian)	growth (IGROV1 ovarian)	growth (OVCAR-3 ovarian)	growth (HS 578T breast)	growth (NCI/ADR-RES ovarian)
COc1cc(Br)c(-c2nc(-c3ccccc3)c(-c3ccccc3)n2Cc2ccccc2)cc1OC	47.3%	40.8%	55%	77.1%	48.6%	39.5%	49.4%	68.6%	88.7%	48.9%
CCN(CC)CCNC(=O)c1c(C)[nH]c(/C=C2\C(=O)Nc3cc(NC(=O)NC(=O)c4ccc(OC)cc4F)ccc32)c1C	10.6%	75.7%	34%	120%	111%	129%	98.5%	111%	84.4%	88.3%
CCOc1ccc(-n2c(-c3cc(OC)c(OC)c(OC)c3)nnc2-c2ccc(OC)cc2N)cc1	19.3%	82.6%	64.5%	95.5%	74.7%	75.2%	57.2%	53.6%	77.7%	77.1%
COc1ccc(-c2nnc(SCC(=O)N3CCN(c4cc5c(cc4F)c(=O)c(C(=O)O)cn5C4CC4)CC3)o2)cc1OC	90.6%	90.1%	96.9%	96.2%	103%	84.2%	97.1%	111%	101%	98.1%
O=C(Nc1ccc(-n2ccc3c(NC(=O)c4ccccc4)ncnc32)cc1)Nc1ccc(Cl)c(Cl)c1	-6.07% (active)	-1.3% (active)	0.377% (active)	39.6%	-74.1% (active)	67.9%	-2.23% (active)	-67.1% (active)		53.2%
CCN1CCN(Cc2ccc(NC(=O)Nc3cccc(-n4ccc5c(NC(=O)c6ccccc6)nccc54)c3)cc2C(F)(F)F)CC1	64.3%	99.1%	91%	101%	95.8%	78.3%	74.8%	57.3%		92.1%
O=S(=O)(O)c1ccc(F)cc1	101%	100%	116%	111%	105%	102%	98.8%	106%	102%	104%
Cc1ccc(NC(=O)CN2CCOCC2)cc1Cl	82.3%	93.3%	92%	99.9%	94.7%	90.1%	107%	104%	98.7%	103%
O=C(Nc1ccc(-n2cc(-c3ccncc3)c(-c3ccc(O)c(Cl)c3)n2)cc1)Nc1ccc(Cl)c(C(F)(F)F)c1	4.23% (active)	-19.2% (active)	15.2%	43.4%	42.2%	32.6%	22.8%	1.16% (active)		17.9%
COc1ccc(-c2nn(-c3ccc(NC(=O)c4ccc(Cl)c(C(F)(F)F)c4)cc3)cc2-c2ccncc2)cc1Cl	7.78% (active)	-38.2% (active)	46.5%	46.5%	93.9%	58.1%	44.8%	24%		35.7%
C#C[C@@]1(O)[C@@H](CO)O[C@@H](n2cc(Br)c3c(Cl)ccnc32)[C@@H]1O	22.4%	0.227% (active)	-42.5% (active)	40.8%	26.9%	42.1%	61%	-9.54% (active)	40.9%	0.838% (active)
COc1cccc(/C=N/C(=S)NC2(C)C3CCC(C3)C2(C)C)c1O (stereo not given)	38.4%	73.5%	85.4%	102%	45.5%	102%	64.3%	73.2%		83.7%
O=C(c1cc(-c2ccc(Cl)cc2)nc2ccccc12)N1N=C(c2ccccc2)CC1c1cc(-c2ccccc2)nn1-c1ccccc1 (stereo not given)	73.4%	86.8%	87.1%	89.4%	64.3%	93.8%	60.8%	68.8%	89.3%	81.5%
COc1ccc(Cl)cc1NC(=O)c1cc2c([nH]1)-c1nc(NC(=O)C(C)C)sc1CC2	77.9%	93.7%	107%	128%	109%	78.1%	77.1%	103%	93.4%	93.9%
